Source: PubChem BioAssay
Compounds with a hit are over-represented: about 3.8% of the library has one in this group of screens.
Jurkat NFkB inh = inhibitors of induced NF-kB luciferase reporter, primary screen, TCR NF-kB activation inhibitor project, cell-based, luminescence, uHTS | Jurkat, PMA/ionomycin-induced NF-kB luciferase reporter | AID 435003, 2010 | inhibition, % at 4 µM | 330,000 tested, 0.53% active; in the data active = inhibition above about 50%
Gli-Sufu block = Gli-Sufu pathway antagonists, primary screen, luciferase luminescence, Sufu-KO-LIGHT cells, uHTS; Sufu-KO-LIGHT fibroblasts, Gli luciferase reporter luminescence; inhibition, % at 5 µM; 340,000 tested, 0.74% active;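 active = inhibition above about 55%, limit read from the data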;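 also: 0% = DMSO-treated cells and 100% = wells with medium but no cells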
Mdm2-MdmX inh = inhibitors of human Mdm2-MdmX association, primary screen, cell-based, luminescence, split luciferase, SaOS-2, uHTS. Protein Mdm4 (Homo sapiens) + E3 ubiquitin-protein ligase Mdm2 (Homo sapiens), …. SaOS-2 split-luciferase Mdm2/MdmX complementation. inhibition, % at 8 µM. 330,000 tested, 3% active. AID 485346, 2010;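 active = inhibition of at least 50% at 8 µM in the primary screen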
Target sequence (O15151 whole entry, looked up): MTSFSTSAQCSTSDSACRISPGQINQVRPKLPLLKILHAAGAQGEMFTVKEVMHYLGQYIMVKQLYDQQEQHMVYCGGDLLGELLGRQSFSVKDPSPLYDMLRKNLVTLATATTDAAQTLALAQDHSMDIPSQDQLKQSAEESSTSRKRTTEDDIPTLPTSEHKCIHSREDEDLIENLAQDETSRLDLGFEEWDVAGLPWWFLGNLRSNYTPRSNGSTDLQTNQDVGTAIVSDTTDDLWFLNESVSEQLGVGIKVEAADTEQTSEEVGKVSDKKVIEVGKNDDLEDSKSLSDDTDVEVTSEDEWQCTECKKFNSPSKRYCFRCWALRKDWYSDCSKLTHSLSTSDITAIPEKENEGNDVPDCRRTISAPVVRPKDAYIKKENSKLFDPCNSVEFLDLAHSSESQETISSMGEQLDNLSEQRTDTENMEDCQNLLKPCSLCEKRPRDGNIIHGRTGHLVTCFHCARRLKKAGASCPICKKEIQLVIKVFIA
Target sequence (Q00987 whole entry, looked up): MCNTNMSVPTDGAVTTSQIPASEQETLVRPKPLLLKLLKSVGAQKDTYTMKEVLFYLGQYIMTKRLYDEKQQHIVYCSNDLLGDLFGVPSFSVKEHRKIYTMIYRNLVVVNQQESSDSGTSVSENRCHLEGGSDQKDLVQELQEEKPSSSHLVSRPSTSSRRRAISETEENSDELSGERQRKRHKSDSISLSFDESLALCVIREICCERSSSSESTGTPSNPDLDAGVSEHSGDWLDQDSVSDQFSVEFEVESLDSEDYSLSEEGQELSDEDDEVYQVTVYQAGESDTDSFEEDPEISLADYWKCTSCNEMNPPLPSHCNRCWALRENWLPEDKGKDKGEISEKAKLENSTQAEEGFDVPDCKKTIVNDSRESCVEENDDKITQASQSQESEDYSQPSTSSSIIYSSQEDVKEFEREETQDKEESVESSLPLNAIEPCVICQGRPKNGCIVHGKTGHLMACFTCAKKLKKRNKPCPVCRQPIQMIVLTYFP
697 NFkB inh = inhibitors of PMA/ionomycin-induced NF-kB reporter, 697 cells, primary screen, B-cell NF-kB inhibitor project, cell-based, luminescence, uHTS; inhibition, % at 4 µM; 330,000 tested, 0.33% active; AID 435022, 2010; 697 B-cell NF-kB luciferase reporter, 16 h; in the data active = inhibition above about 35%
Shn3 3UTR inh = reduction of Shn3 3'UTR firefly luciferase signal, primary screen, Schnurri-3 inhibitor project, cell-based, Clone20 osteoblasts, set 2. 360,000 tested, 0.52% active. Clone20 osteoblast Shn3 3'UTR firefly luciferase, 24 h. inhibition, % at 12.5 µM. AID 588674, 2011;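 active = mean inhibition of at least 75% with every replicate also reaching 75%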;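 also: 0% = median of neutral control wells and 100% = pilot-screen positive control compound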
Jurkat NFkB conf = PMA/ionomycin-induced NF-kB reporter inhibitors, Jurkat retest, confirmation, T-cell NF-kB inhibitor project, cell-based, luminescence, single concentration. AID 435020, 2010. 2,700 tested, 27% active. shares compounds with Jurkat NFkB inh. Jurkat NF-kB luciferase, 16 h. inhibition, % at 4 µM;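 active = inhibition reaching about 45% at 4 µM in either replicate, limit read from the data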;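 also: plate controls were PMA/ionomycin stimulated DMSO wells for no effect and unstimulated DMSO wells for full effect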
697 NFkB conf = PMA/ionomycin-induced NF-kB reporter inhibitors, 697 retest, confirmation, B-cell NF-kB inhibitor project, cell-based, luminescence, single concentration. shares compounds with 697 NFkB inh. 697 B-cell NF-kB luciferase, 16 h. inhibition, % at 4 µM. 2,000 tested, 35% active. AID 449746, 2010; in the data active = inhibition mostly above about 28%, no sharp cut-off; inactive = mostly below about 22%
Mdm2 MdmX conf = Mdm2-MdmX complex disruptors, retested hits, confirmation, luminescence, single concentration; Mdm2-MdmX binding, luminescent assay; inhibition, % at 8 µM; shares compounds with Mdm2-MdmX inh; AID 489028, 2010; 10,000 tested, 55% active; in the data active = inhibition above about 40%
Full FLuc ctr = full-length luciferase signal inhibition, confirmation, counter-screen for Mdm2/MdmX interaction inhibitor project, cell-based, single concentration, SaOS-2 | 6,200 tested, 77% active | inhibition, % at 8 µM | shares compounds with Mdm2-MdmX inh | SaOS-2 full-length luciferase counterscreen, luminescence;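 active = mean inhibition at 8 µM reaching about 37%, which flags the compound as non-specific, limit read from the data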;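 also: p53-null SaOS-2 cells with luciferase driven by a doxycycline-inducible promoter; compound on cells about two nights before reading with doxycycline added after day one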
Starred values were filed as active, the others as inactive.

What do the screens show for `CCN(Cc1ccccc1)c1ccc(/C=N/N=C(N)N)cc1`?
Jurkat NFkB inh: 61*; Gli-Sufu block: 23; Mdm2-MdmX inh: 98*; 697 NFkB inh: -37; Shn3 3UTR inh: 83; Jurkat NFkB conf: 13; Mdm2 MdmX conf: 100*; Full FLuc ctr: 58*

How did CCOc1ccc2nc(N3CCCC(C(=O)NCCCN4C(C)CCCC4C)C3)sc2c1 (centres undefined) do in these assays?
Jurkat NFkB inh: -49; Gli-Sufu block: 2; Mdm2-MdmX inh: 25; 697 NFkB inh: -42; Shn3 3UTR inh: -34

Results for O=C(O)c1ccc(N/N=C/c2ccc(-c3ccccc3)cc2)cc1 ?
Gli-Sufu block: -59; Shn3 3UTR inh: -51

Results for CC(C)=CCC[C@](C)(O[C@@H]1O[C@H](CO[C@@H]2O[C@H](CO)[C@@H](O)[C@H](O)[C@H]2O)[C@@H](O)[C@H](O)[C@H]1O)C1CC[C@]2(C)C1C(=O)CC1[C@@]3(C)CC[C@H](O[C@H]4O[C@@H](CO)[C@H](O)[C@@H](O)[C@@H]4O)C(C)(C)C3CC[C@]12C (some centres undefined) ?
Jurkat NFkB inh: 4; Gli-Sufu block: 7; Mdm2-MdmX inh: -8; 697 NFkB inh: 9; Shn3 3UTR inh: -65

Results for Cc1ccoc1C(=O)Nc1ccc2ccccc2c1 ?
Jurkat NFkB inh: -211; Gli-Sufu block: -179; Mdm2-MdmX inh: -104; 697 NFkB inh: -444; Shn3 3UTR inh: 15; Jurkat NFkB conf: -122; 697 NFkB conf: -388

How did Cc1cc(S(=O)(=O)NC(C)c2nnc3ccccn23)ccc1Br (centres undefined) do in these assays?
Jurkat NFkB inh: 3; Gli-Sufu block: -1; Mdm2-MdmX inh: 13; 697 NFkB inh: 18; Shn3 3UTR inh: -7

What do the screens show for `CCOC(=O)c1c(C)[nH]c(C(=O)CSc2ccccc2)c1C`?
Jurkat NFkB inh: -202; Gli-Sufu block: 8; Mdm2-MdmX inh: -154; 697 NFkB inh: -330; Shn3 3UTR inh: -18; Jurkat NFkB conf: -124; 697 NFkB conf: -351

Results for COc1ccccc1C(=O)Nc1nc(-c2ccc(S(=O)(=O)N3CCOCC3)cc2)cs1 ?
Jurkat NFkB inh: 76*; Gli-Sufu block: 66*; Mdm2-MdmX inh: 77*; 697 NFkB inh: 41*; Shn3 3UTR inh: 89*; Jurkat NFkB conf: 61*; 697 NFkB conf: 30*; Mdm2 MdmX conf: 83*; Full FLuc ctr: 30

How did CCOC(=O)N=Nc1c2ccccc2c2nc3no[nH]c3nc12 do in these assays?
Jurkat NFkB inh: 60*; Gli-Sufu block: 97*; Mdm2-MdmX inh: 100*; 697 NFkB inh: 33; Shn3 3UTR inh: 100*; Jurkat NFkB conf: 98*; Mdm2 MdmX conf: 100*; Full FLuc ctr: 1

What do the screens show for `O=[N+]([O-])c1ccc(COc2ccc(CN3CCCC3)cc2)cc1`?
Gli-Sufu block: -79; Shn3 3UTR inh: -30

How did Cc1cc(O)c2c(c1O)C(=O)[C@]13C(=C2O)C(=O)[C@@H]2[C@@H](O)[C@H]1[C@@H]1[C@H](O)[C@H]3C(=O)C3=C(O)c4c(O)cc(C)c(O)c4C(=O)[C@]312 do in these assays?
Jurkat NFkB inh: 85*; Gli-Sufu block: 78*; Mdm2-MdmX inh: 87*; 697 NFkB inh: 44*; Shn3 3UTR inh: 92*; Jurkat NFkB conf: 87*; 697 NFkB conf: -18; Mdm2 MdmX conf: 85*; Full FLuc ctr: 23

How did Cc1ccccc1S(=O)(=O)Cc1ccc(C(=O)N2CCN(c3cccc(C)c3C)CC2)o1 do in these assays?
Jurkat NFkB inh: 51*; Gli-Sufu block: 2; Mdm2-MdmX inh: 57*; 697 NFkB inh: -82; Shn3 3UTR inh: 12; Jurkat NFkB conf: 29; Mdm2 MdmX conf: 68*; Full FLuc ctr: 50*

What do the screens show for `C/C(=N\NC(=O)c1cc(-c2cccs2)nc2ccccc12)c1ccccn1`?
Jurkat NFkB inh: 55*; Gli-Sufu block: 93*; Mdm2-MdmX inh: 80*; 697 NFkB inh: 25; Shn3 3UTR inh: 94*; Jurkat NFkB conf: 14; Mdm2 MdmX conf: 75*; Full FLuc ctr: 28

How did c1ccc(-c2csc(Nc3ncccn3)n2)cc1 do in these assays?
Jurkat NFkB inh: -212; Gli-Sufu block: -95; Mdm2-MdmX inh: -118; 697 NFkB inh: -245; Shn3 3UTR inh: -96; Jurkat NFkB conf: -105

What do the screens show for `CCOC(=O)Nc1nc(-c2ccccc2)c(C(=O)c2ccccc2)s1`?
Jurkat NFkB inh: 51*; Gli-Sufu block: 49; Mdm2-MdmX inh: 61*; 697 NFkB inh: -7; Shn3 3UTR inh: 22; Jurkat NFkB conf: 50*; Mdm2 MdmX conf: 51*; Full FLuc ctr: 91*

Results for CSC1=NC(C(Cl)(Cl)Cl)N=C(c2ccc(C)cc2)N1 (centres undefined) ?
Jurkat NFkB inh: 70*; Gli-Sufu block: 2; Mdm2-MdmX inh: 72*; 697 NFkB inh: -5; Shn3 3UTR inh: -7; Jurkat NFkB conf: 44; Mdm2 MdmX conf: 70*; Full FLuc ctr: 67*

Results for CN(C)c1ccc(C2C=C(c3ccc(Cl)cc3OC(F)F)Nc3ncnn32)cc1 (centres undefined) ?
Jurkat NFkB inh: 61*; Gli-Sufu block: -7; Mdm2-MdmX inh: 66*; 697 NFkB inh: 2; Shn3 3UTR inh: 5; Jurkat NFkB conf: 15; Mdm2 MdmX conf: 54*; Full FLuc ctr: 49*

What do the screens show for `O=C(CCl)N=c1sccn1Cc1ccc(Cl)cc1Cl`?
Jurkat NFkB inh: 97*; Gli-Sufu block: 95*; Mdm2-MdmX inh: 100*; 697 NFkB inh: 98*; Shn3 3UTR inh: 5; Jurkat NFkB conf: 69*; 697 NFkB conf: 102*; Mdm2 MdmX conf: 100*; Full FLuc ctr: 54*

Results for CN(C(=O)c1cc(-c2cccs2)nn1-c1ccccc1)C1CCS(=O)(=O)C1 (centres undefined) ?
Shn3 3UTR inh: 9
